BCR signal inh: blocks chronic active B-cell receptor signaling; ABC-DLBCL IkBa-CBG/CBR reporter, luminescence ratio, 4 h; Potency, µM (doses to about 46.1 µM), for inactives: at the top dose activity change, negative = inhibition, most hits filed as inhibitors; hit rate 0.05% among 340,000; AID 493014; active = well fitted inhibition curve with a large enough effect in the signal ratio, with a control signal flat, not every such curve was filed as active; inconclusive = small, poorly fitted or top-dose-only effect, or effect the other way, or a change in a side signal; the % refers to the signal ratio;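 also: potency is read from the fitted curve at half-maximal effect; plate controls were basal doxycycline-induced cells for no effect and cells given 10 µM MG132 for full effect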
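Cell line TMD8 (human ABC DLBCL), stably expressing tet-inducible CBG68-IkBa fusion and CBR; IMDM/0.5% FBS; cpd up to 46 uM; dox induction, 4 h, 37C/5% CO2; dual luminescence; green/red ratio; MG132 control.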
MCF10A rerep: inducers of DNA re-replication in MCF 10A breast cells. Potency, µM (doses to about 46.1 µM), for the others: at the top dose activity, positive = re-replication, actives largely listed as activators. MCF 10A DNA re-replication, Hoechst nuclear intensity, 48 h. hit rate 2.9% among 350,000; also: potency is read from the fitted curve at half-maximal effect; % of control where 0% means no effect; nearly all actives have a fitted effect of over 50% in size
DT40 TDP1 no CPT: qHTS for Inhibitors of human tyrosyl-DNA phosphodiesterase 1 (TDP1): qHTS in cells in absence of CPT; DT40 Tdp1-/- hTDP1 cells, no CPT, ATP luminescence, 48 h; hit rate 15% among 420,000; Potency, µM (titrated, usually from 46.2 µM), for the others: top-dose activity change, negative = growth inhibition, usual class: inhibitors; also: potency is read from the fitted curve at half-maximal effect; % is scaled to controls: 0 for no effect and ±100 for the full control effect; nearly all actives have a fitted effect of over 55% in size
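Cells were dispensed at 400 per well, compounds added by pin tool, plates incubated ≥48 hr at 37 °C, then CellTiter-Glo added for 30 min at room temperature before luminescence reading. Line: DT40 Tdp1-/- complemented with hTDP1; camptothecin omitted.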
IL-1B inflam inh: inhibitors of inflammasome signaling (IL-1 beta secretion); THP-1 LPS/ATP IL-1B secretion, AlphaLISA, 16 h; active compounds read low; activity change, % at 57.5 µM; hit rate 4.7% among 360,000; in the data active = activity change below about -50%; inconclusive = mostly about -30% to -49%; also: % is scaled to controls: 0 for no effect and ±100 for the full control effect
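THP-1 cells pretreated 1 hr with compounds (up to 57.5 uM final), then stimulated with LPS (250 ng/mL final) plus ATP (1.25 mM final); secreted IL-1B measured by AlphaLISA after 16 hr, decreased signal indicating inhibition.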
SW480 rerep: inducers of DNA re-replication in SW480 colon cancer cells. SW480 DNA re-replication, Hoechst DNA content imaging, 48 h. hit rate 1.8% among 340,000. AID 624297. Potency, µM (highest dose often 46.1 µM), for the others: at the top dose re-replication activation, hits mostly activators; also: potency is read from the fitted curve at half-maximal effect; % of control where 0% means no effect; nearly all actives have a fitted effect of over 55% in size
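Hoechst fluorescence of nuclei (405 nm excitation, 500-530 nm emission) measured by plate-scanning imager after 48 hr compound exposure at 37 C; re-replication scored as increased number of nuclei with elevated intensity.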
DT40 TDP1 CPT: growth inhibition of DT40 Tdp1-/-;hTDP1 cells with camptothecin (screen for TDP1 inhibitors) | chicken DT40 Tdp1-/-;hTDP1 cells + 20 nM CPT, ATP luminescence, 48 h | hit rate 12% among 420,000 | Potency, µM (doses to about 46.2 µM), without a hit: at the top dose activity change, negative = growth inhibition, hits mostly inhibitors; also: potency is read from the fitted curve at half-maximal effect; % is scaled to controls: 0 for no effect and ±100 for the full control effect; nearly all actives have a fitted effect of over 55% in size
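Cell growth measured by CellTiter-Glo luminescence after a minimum 48 h, 37 C compound exposure with 20 nM CPT in Tdp1-knockout DT40 cells stably expressing hTDP1, seeded 400/well; qHTS titration format.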
The depositor's hits bear a star; i = inactive; ? = inconclusive; . = no result shown; [ ] = another dose, or the depositor's remark. Compounds with a hit are over-represented: about 19% of the library has one in this group of screens. Unless noted, calls follow the shape of the dose curve; as a rule, active = well fitted curve in the direction sought with a large enough effect; inconclusive = small, poorly fitted or top-dose-only effect, or another doubt; inactive = no such curve, though single readings can be large; an effect the other way counts as inactive or inconclusive.

SMILES	BCR signal inh	MCF10A rerep	DT40 TDP1 no CPT	IL-1B inflam inh	SW480 rerep	DT40 TDP1 CPT
Cc1ccc(NC(=O)Cc2ccccc2Cl)cc1S(=O)(=O)N(C)C	1%	?	-28%	-5	15%	-22%
Cc1c(C(=O)NCc2ccc3c(c2)OCO3)sc(=O)n1Cc1cccc(F)c1	.	.	?	-26	.	?
CCOC(=O)c1c(C)nc2sc3c(=O)n(-c4ccc(OC)cc4)cnc3c2c1-c1ccc(OC)cc1	9%	-2%	?	33	1%	?
CCC(c1nc2ccccc2[nH]1)n1c(=O)c(-c2ccco2)nc2ccccc21 (stereo unspecified)	.	.	18µM*	-66*	.	21µM*
O=C1C(CSCc2ccccc2)NC(=S)N1c1ccccc1 (stereo unspecified)	-2%	-2%	4.6µM*	-15	?	2.9µM*
O=C1c2ccccc2-c2onc3ccc(NCCCn4ccnc4)c1c23	?	-4%	?	-97*	0%	15µM*
CCN(CC)CCn1c(=N)n(CCOc2ccccc2Cl)c2ccccc21	.	.	4.1µM*	.	.	3.7µM*
COc1ccccc1CCNC(=O)c1nccnc1C(=O)O	-1%	-1%	-2%	-1	-1%	-5%
O=C(NNC(=O)C1CCC1)c1ccc(Br)cc1	1%	-2%	-1%	-11	?	10%
Cc1c(C(=O)N(Cc2ccc(N(C)C)cc2)C2CCS(=O)(=O)C2)oc2ccccc12 (stereo unspecified)	?	3%	?	-6	-2%	29µM*
CC(C)CCNC(=O)C(c1ccncc1)N(Cc1cccs1)C(=O)Cn1nnc(-c2ccc(F)cc2)n1 (stereo unspecified)	?	?	?	-15	25%	9.2µM*
CC(=O)Oc1cccc(O)c1	.	4%	-24%	.	-1%	?
COc1ccc(-c2cc(C(=O)Nc3ccn(Cc4ccc(C)cc4)n3)no2)cc1OC	.	.	-19%	.	.	-21%
O=S(=O)(c1ccc2nc(Nc3ccc(F)cc3)ccc2c1)N1CCCC1	.	.	-26%	.	.	7%
O=C(c1ccc(-c2ccccc2)cc1)C1CCCN(C(=O)c2ccncc2)C1 (stereo unspecified)	-11%	-15%	?	-14	83%	3.7µM*
O=C(NCCc1ccccc1)C1Cc2c(-c3ccc(Cl)cc3)ccnc2O1 (stereo unspecified)	.	.	?	22	.	?
COc1ccc(NC(=O)Cn2cnc3c(nc4n3CCCCC4)c2=O)c(OC)c1	.	.	-1%	.	.	-2%
OC(CNC1CCCCC1)COCCOc1ccc(Br)cc1 (stereo unspecified)	?	16µM*	23µM*	i	?	13µM*
O=C(O)c1ccc(S(=O)(=O)c2ccc([N+](=O)[O-])cc2[N+](=O)[O-])cc1	?	?	?	16	?	21µM*
CC1CCCN(C(=O)c2ccncc2)C1 (stereo unspecified)	?	?	13%	8	-6%	2%
CCCCn1c(N)c(N(CCOC)C(=O)Cn2c(=O)oc3ccccc32)c(=O)[nH]c1=O	-4%	0%	-9%	31	-133%	18%
COc1ccc(NC(=O)COC(=O)C2CCN(S(=O)(=O)c3ccccc3)CC2)cc1Cl	-2%	0%	1%	6	-1%	0%
COc1ccc2cc(C3NC(=O)c4ccccc4N3)c(Cl)nc2c1 (stereo unspecified)	7%	2%	?	-13	-13%	-18%
CCCCn1c(N)c(N(CC(C)C)C(=O)C2CC(=O)N(c3ccc(CC)cc3)C2)c(=O)[nH]c1=O (stereo unspecified)	2%	6%	4%	-10	3%	-1%
CCOC(=O)N1C(=O)[C@](c2ccc(Cl)cc2)(C(C)C)N1C(=O)OCC	?	?	15µM*	-98*	?	18µM*
SMILES	BCR signal inh	MCF10A rerep	DT40 TDP1 no CPT	IL-1B inflam inh	SW480 rerep	DT40 TDP1 CPT
Cc1ccc(-c2cc(C(=O)N3CCN(c4ccccc4)CC3)c3ccccc3n2)cc1C	?	.	16µM*	.	.	?
O=C(c1[nH]c(C(F)(F)F)nc1-c1ccccc1)N1CCN(c2ncccc2C(F)(F)F)CC1	.	.	?	23	.	?
Cc1cc(C(=O)CSc2nnnn2C)c(C)n1CCc1ccc(F)cc1	3%	2%	-6%	26	-7%	4%
COc1cc(C)ccc1S(=O)(=O)NC(=O)C1(C)CCN1C(=O)c1ccc(C(F)(F)F)nc1C (stereo unspecified)	.	.	13%	-8	.	6%
CNc1nc(Nc2ccc(C(=O)OC)cc2)c2sccc2n1	.	.	15µM*	27	.	13µM*
CCS(=O)(=O)c1ccc(-c2cccc(NC(=O)c3ccco3)c2)nn1	?	1%	?	2	-14%	-1%
COc1ccc(OC)c(N(CC(=O)NCCSCc2ccco2)S(=O)(=O)c2ccccc2)c1	0%	?	15µM*	4	10%	?
O=c1[nH]c2ccccc2nc1-c1c[nH]c2ccccc12	-6%	25%	0%	-22	0.73µM*	-23%
Cc1ccc(NC(=O)C2COc3ccccc3O2)cc1 (stereo unspecified)	14%	-7%	-21%	-10	-3%	-8%
Cc1ccc(CNC(=O)C2CCC(=O)N2C(C)C)cc1 (stereo unspecified)	-1%	0%	2%	-3	2%	7%
CC(C)NC(=O)C1(C)CN(S(C)(=O)=O)CC(=O)N1Cc1ccc2c(c1)OCO2 (stereo unspecified)	.	.	6%	-12	.	19%
O=C(NCCc1ccc(Cl)cc1)c1ccc2c(c1)N(Cc1c(F)cccc1Cl)C(=O)CS2	.	.	2.6µM*	.	.	9.2µM*
FC(F)(F)c1cc(CN2CCC3(CCNCC3)CC2)cc(C(F)(F)F)c1	.	.	4.6µM*	.	.	6.5µM*
CC1CN(C(=S)SCC(=O)c2ccc(Cl)cc2)CC(C)O1 (stereo unspecified)	2%	-8%	2.6µM*	7	-7%	4.1µM*
Cc1cc(C)nc(NC(=O)c2c(-c3ccccc3Cl)noc2C)c1	?	?	21µM*	0	?	?
COc1ccc(NS(=O)(=O)c2ccc(N3CCCCS3(=O)=O)cc2)cc1Cl	.	.	4.6µM*	.	.	8.2µM*
CC(C)c1cccc(-c2csc(C(C)(O)c3cccc(F)c3)n2)c1 (stereo unspecified)	.	.	?	-21	.	21µM*
